Assay outcomes: PubChem, National Center for Advancing Translational Sciences (NCATS)
The list is not random: actives were taken first. Their share in the collection is about 1.8%.
IkB sig inh: IkB Signaling; ABC-DLBCL IkBa-CBG/CBR dual luciferase ratio, 4 h; response scale: scaled: untreated 0%, proteasome inhibitor 100%; Potency, µM (highest dose often 57.1 µM), for the others: top-dose IkBa stabilization activation; hit rate 0.04% among 110,000; AID 445, 2006; active means well fitted curve in the direction sought with a large enough effect in the signal ratio, not every such curve was filed as active; inconclusive means small, poorly fitted or top-dose-only effect, or a change in a side signal; the % refers to the signal ratio;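 further: the direction sought is a rising ratio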
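Luminescence ratio of IκBα-fused green versus native red beetle luciferase in OCI-Ly3 cells, 4 h post-doxycycline with compound; red signal alone, scaled from basal (0%) to zero light (-100%), flagged nonspecific or cytotoxic effects.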
p53ts 39C tox: qHTS Screen for Compounds that Selectively Target Cancer Cells with p53 Mutations: Cytotoxicity of p53ts Cells at the Nonpermissive Temperature | H1299-p53A138V viability at 39C, ATP luminescence, 24 h | hit rate 1.5% among 130,000 | Potency, µM (doses to about 46.1 µM), inactives show at the top dose activity change, negative = cell killing, most hits filed as cytotoxic; further: on the % scale 0 is the no-effect control and ±100 the full control effect; nearly all actives have a fitted effect of over 55% in size
p53ts 32C kill: qHTS Screen for Compounds that Selectively Target Cancer Cells with p53 Mutations: Cytotoxicity of p53ts Cells at the Permissive Temperature | H1299-p53A138V at 32C, ATP luminescence viability, 24 h | Potency, µM (highest dose often 46.1 µM), without a hit: at the top dose activity change, negative = cytotoxicity, hits mostly cytotoxic | hit rate 0.93% among 130,000 | AID 924, 2007;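 further: 0% = DMSO and -100% = full killing by reference compound; nearly all actives have a fitted effect of over 55% in size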
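Viability by ATPlite luminescence after 24 h compound treatment (up to 46 uM) at the permissive 32C. Cells are H1299 carrying p53 A138V. Scale runs from DMSO basal to 100 uM tamoxifen as full kill; AC50 from Hill fits.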
Peg3 imprint: qHTS Assay for Compounds that Induce Erasure of Genomic Imprints. mouse ES Peg3-LacZ reporter, beta-gal luminescence, 40 h. hit rate 0.02% among 110,000. Potency, µM (top dose mostly 60.7 µM), for inactives: at the top dose activity change, positive = activation, most hits filed as activators
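Each well holds 300 Peg3LacZ-Neo (maternal) female ES cells incubated 40 h at 37C, 5% CO2. LacZ is measured by BetaGlo luminescence, with AC50 and maximum efficacy derived from dose-response curves.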
* marks the source's active call; other numbers are inactive results; ? = inconclusive; nt = no result shown; [ ] = another dose, or the depositor's remark. Unless noted, the call rests on the fitted dose curve; in most records, active means well fitted curve in the direction sought with a large enough effect; inconclusive means small, poorly fitted or top-dose-only effect, or another doubt; inactive means no such curve, though single readings can be large; an effect the other way counts as inactive or inconclusive. Potency means the concentration at half of the fitted maximal effect.

SMILES	IkB sig inh	p53ts 39C tox	p53ts 32C kill	Peg3 imprint
Clc1ccccc1-c1nc(-c2ccncc2)no1	1.2%[11.4 µM]	-5.3%[9.22 µM]	-5.8%[9.22 µM]	-20.0%[10.9 µM]
CCCc1nn2cc(-c3ccc(C)c(C)c3)nc2s1	?	7.94µM*	7.94µM*	-45.7%[10.9 µM]
COc1ccccc1-c1nnc(Nc2nc3c(OC)cccc3s2)o1	?	?	3.8%	-58.4%
CCSc1nnc(-c2ccc(S(=O)(=O)N3CCOCC3)cc2)n1CC1CCCO1 (configuration not stated)	0.4%	-8.7%	-2.6%	-9.8%
CCC(=O)Nc1ccc(NC(=O)CSc2nnnn2CC)cc1C	-0.7%	-2.4%	4.5%	2.2%
CCc1ccc(-c2[nH]nc3nc(-c4cc(OC)ccc4OC)cc(C(=O)O)c23)cc1	15.7%	3.98µM*	-1.9%	?
CC1=C(/C=C/C(C)=C/C=C/C(C)=C/C(=O)Nc2ccc(O)cc2)C(C)(C)CCC1	?	15.8µM*	?	-19.0%
CN(C)c1ccc(C(CNS(=O)(=O)c2ccc(F)cc2)N2CCc3ccccc32)cc1 (configuration not stated)	?	2.6%	4.4%	-9.5%[10.9 µM]
COC1=C(OC)C(=O)c2ccccc2C1=O	20.4%	3.98µM*	6.31µM*	-29.7%
CCOC(=O)c1nc(S(C)(=O)=O)ncc1N1CCOCC1	-1.6%	8.7%	-5.5%	2.8%
Clc1ccc2nc(-c3ccc(N4CCOCC4)cc3)c(Nc3ccccc3)n2c1	?	19.0%	-2.9%	-7.5%[10.9 µM]
COc1cccc(C(=O)N2CCN(Cc3cc(Br)ccc3OC)CC2)c1	nt	-1.7%	-23.8%	nt
O=S(=O)(NCC(c1ccccc1)N1CCc2ccccc21)c1ccc(Cl)cc1 (configuration not stated)	1.5%	25.1µM*	17.1%	-9.6%[10.9 µM]
COc1ccc2[nH]c(=O)c(CN(C(=O)c3cccnc3)c3ccccc3OC)cc2c1	-1.0%	-4.9%	5.8%	5.8%
Cc1ccc2oc(=O)n(CCOc3ccccc3Cl)c2c1	-3.1%	-18.6%	-5.0%	-12.3%
CN(C)c1ccc(/C=C/c2noc(-c3ccccc3O)n2)cc1	?	-2.6%	-20.8%	-79.9%[10.9 µM]
COc1ccc(CCNC(=O)CCCn2c(=O)c3ccccc3n(Cc3c(C)cc(C)cc3C)c2=O)cc1OC	-0.2%	12.0%	10.3%	-4.7%[10.9 µM]
Cc1ccc2nc(-c3ccc(N4CCOCC4)cc3)c(Nc3ccccc3C)n2c1	?	?	12.6µM*	-12.4%[10.9 µM]
CCC(=O)Nc1cccc(OCc2cc(=O)n3cc(C)ccc3n2)c1	?	?	?	-8.5%[10.9 µM]
COc1ccc(C)cc1NC(=O)CCN1CCCC1	0.1%	10.6%	-5.8%	-6.2%
COC(=O)Cc1ccc(NC(=O)c2ccc(Br)o2)cc1	-0.5%	?	-28.3%	-74.8%
CC1=C(C(=O)O)N2C(=O)[C@@H](NC(=O)C(N)c3ccccc3)[C@H]2SC1 (some centres not stated)	nt	nt	nt	-6.7%
Cc1ccc(C)c(-n2nnnc2Sc2nnnn2-c2ccccc2)c1	?	10µM*	-14.0%	-26.7%
COc1cc2ccccc2cc1C(=O)Nc1ccc2oc(-c3ccc(Cl)cc3)nc2c1	-0.2%	7.94µM*	-13.9%	20.6%[10.9 µM]
COc1cc2ccccc2cc1C(=O)Nc1ccc(N2CCN(C)CC2)cc1	-0.3%	12.6µM*	?	-25.0%
SMILES	IkB sig inh	p53ts 39C tox	p53ts 32C kill	Peg3 imprint
CN(c1ccccc1)S(=O)(=O)c1nnc(NC(=O)c2ccccc2)s1	-0.8%	-17.3%	-23.1%	-18.3%[10.9 µM]
O=C(Nc1ccc2nc(-c3ccco3)[nH]c2c1)c1cccs1	8.9%	12.6µM*	10µM*	-12.4%
CSc1ccc(CCNC(=O)c2ccc3c(c2)nc2n3CCCCC2)cc1	?	-11.8%	-8.9%	-15.0%[10.9 µM]
Cc1ccc(C(Nc2ccccn2)c2ccc3cccnc3c2O)cc1 (configuration not stated)	?	?	?	-16.5%[10.9 µM]
COc1ccc(N2CCN(CCCNC(=O)c3cc(Nc4ccccc4OC)nc4ccccc34)CC2)cc1	?	?	1.0%	-20.5%[10.9 µM]
CCCC[C@@H]1C[C@H]1[C@@H](NP(=O)(c1ccccc1)c1ccccc1)c1ccccc1OC	nt	25.1µM*	?	-23.1%
O=C(N/N=C\c1ccccc1O)c1ccccc1O	?	2µM*	1.26µM*	-38.3%
CC1=C(C(=O)OC(C)C)C(c2c[nH]c3ccccc23)n2ncnc2N1 (configuration not stated)	1.4%	15.4%	9.4%	-6.4%
CC(C)C(=O)NC(c1ccco1)c1ccc2cccnc2c1O (configuration not stated)	?	3.98µM*	-18.7%	-31.1%
CCC(=O)NCc1nc2ccccc2n1Cc1ccccc1	1.0%	9.2%	3.9%	13.0%[10.9 µM]
Clc1cccc(-n2ncc3c(N4CCCCC4)ncnc32)c1	?	6.31µM*	3.16µM*	-40.9%[10.9 µM]
Clc1cccc(-n2ncc3c(N4CCCCCC4)ncnc32)c1	?	12.6µM*	?	-11.8%[10.9 µM]
Cc1cccc(NC(c2cccc(Cl)c2)c2ccc3cccnc3c2O)n1 (configuration not stated)	?	12.6µM*	-23.8%	-29.5%[10.9 µM]
C=CCNC(=O)c1c(Cl)cccc1Cl	1.6%	3.3%	1.2%	3.2%
CCN(CC)c1ccc(NC(=O)c2ccc(Br)o2)cc1	3.0%	?	12.6µM*	-51.9%
CN(C)c1ccc(N/C=C/C(=O)c2ccccc2)cc1	?	12.6µM*	5.01µM*	-34.6%
Cc1ccccc1Nc1c(-c2ccc(N3CCOCC3)cc2)nc2ccc(Cl)cn12	?	10µM*	?	-30.4%[10.9 µM]
O=C1N[C@@H](Cc2ccccc2)C(=O)N2CCCC12 (some centres not stated)	nt	nt	nt	-10.8%[97.3 µM]
CCC(c1nnnn1Cc1ccccc1)N(Cc1ccco1)Cc1cc2cc(OC)ccc2[nH]c1=O (configuration not stated)	3.98µM*	-5.6%	-13.6%	nt
CCc1ccc(OCC(=O)Nc2ccc3c(c2)c2ccccc2n3CC)cc1	-3.3%	?	?	-6.5%[10.9 µM]
Cc1cc(C(=O)CSc2nncs2)c(C)n1-c1c(C)n(C)n(-c2ccccc2)c1=O	0.1%	-15.6%	8.2%	-0.9%
COc1ccc(Nc2cc(C(=O)NCCCN3CCN(c4ccc(OC)cc4)CC3)c3ccccc3n2)cc1	?	12.6µM*	?	-19.6%[10.9 µM]
COc1cccc(NC(CNS(=O)(=O)c2ccc(Cl)cc2)c2ccccc2)c1 (configuration not stated)	0.1%	12.6µM*	?	2.2%[10.9 µM]
CCc1ccccc1NC(=O)CN(C)C(=O)Cn1ncc(Cl)c(Cl)c1=O	nt	3.16µM*	3.55µM*	nt
O=C1CC(c2c(F)cccc2Cl)c2c(ccc3ccccc23)N1 (configuration not stated)	?	-9.0%	17.1%	8.2%[10.9 µM]
CCCCOC(=O)c1c(C)oc2ccc(NS(=O)(=O)c3ccc(F)cc3C)cc12	?	?	?	-8.6%[10.9 µM]
